# Assay results reported in PubChem BioAssay (NCI).
# This is part of a sample that, as a whole, favours compounds with a hit. Of some 83,000 tested, about 20% had one in any assay.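 Assay: single dose, 48 h. Readout: percent growth (0 = no net growth; negative = cell death). Active: <10.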 A number with no mark means an inactive call. Active and inactive are the calls of the source.
# Key:
# Test in all cases: NCI-60 one-dose screen, 48 h (100 = growth as untreated, 0 = no growth, -100 = all killed)
# Details in all cases: 10 µM unless noted
# [1] = test system: NCI-H23 lung
# [2] = test system: NCI-H226 lung
# [3] = test system: NCI-H322M lung
# [4] = test system: HOP-62 NSCLC
# [5] = test system: NCI-H460 lung
# [6] = test system: HOP-92 NSCLC
# [7] = test system: NCI-H522 lung
# [8] = test system: A549/ATCC NSCLC
# [9] = test system: 786-0 renal
# [10] = test system: COLO 205 colon
# [11] = test system: DU-145 prostate
# [12] = test system: K-562 leukemia
# [13] = test system: MALME-3M melanoma
# [14] = test system: MDA-MB-231 breast
# [15] = test system: RXF 393 renal
# [16] = test system: SF-268 CNS
# [17] = test system: SF-295 CNS
# [18] = test system: SF-539 CNS
# [19] = test system: M14 melanoma
SMILES,growth [1],growth [2],growth [3],growth [4],growth [5],growth [6],growth [7],growth [8],growth [9],growth [10],growth [11],growth [12],growth [13],growth [14],growth [15],growth [16],growth [17],growth [18],growth [19]
CC(CCc1ccccc1)NC(=O)c1n[nH]c(=O)c2ccccc12 (stereo not drawn),116%,103%,89.7%,92.1%,110%,61.2%,82.4%,95.8%,107%,115%,110%,77.3%,116%,101%,144%,112%,107%,98.6%,104%
CCCCCCCN(CCCCCCC)C(=N)c1ccc(OC)c2ccccc12,-70.2% (active),-73.1% (active),-89% (active),-85.9% (active),-92% (active),-86.6% (active),-75.2% (active),-83.7% (active),-90.7% (active),-73% (active),-96.4% (active),-47.9% (active),-72% (active),-77.2% (active),-94.5% (active),-91% (active),-89.9% (active),-88% (active),-85.9% (active)
C=C1C(=O)O[C@H]2[C@H]1CC/C(Cn1cc(-c3ccccc3C(F)(F)F)nn1)=C\CC[C@@]1(C)O[C@@H]21,7.85% (active),-45.6% (active),81.6%,37.3%,49.1%,-70.4% (active),-82.5% (active),42.9%,-81.2% (active),-78.8% (active),-95.4% (active),-13% (active),-59.3% (active),-33.4% (active),-72.3% (active),-4.71% (active),58.8%,-74.9% (active),-79.1% (active)
CC1Cc2c(N(C)C)ncnc2N(C)c2ccc(Cl)cc21 (stereo not drawn),50.1%,85.6%,73.2%,41.9%,14.5%,58%,13.4%,55.8%,31.1%,36%,52.4%,14.3%,51.4%,55%,42.6%,44.5%,3.45% (active),4.81% (active),22.2%
COc1cc(Br)c(OC)cc1Br,78%,98.3%,89.7%,93.5%,99.3%,96.9%,90.4%,95.6%,105%,109%,106%,104%,75.4%,85.6%,116%,98.6%,94.7%,93.6%,91.5%
COC(=O)CCCCCCN=Cc1c(O)c(O)c(C(C)C)c2cc(C)c(-c3c(C)cc4c(C(C)C)c(O)c(O)c(C=NCCCCCCC(=O)OC)c4c3O)c(O)c12,19.5%,77.3%,45.2%,24%,6.7% (active),7.71% (active),-6.49% (active),29.7%,29%,15.7%,30.6%,10.5%,68.5%,11.9%,36.2%,32.8%,7.26% (active),15.2%,27%
O=C(/C=C/CN1CCOCC1)Nc1cc2c(Nc3ccc(F)c(Cl)c3F)ncnc2cc1OCCOC(F)F,69.2%,70%,8.76% (active),51.2%,49.4%,-8.94% (active),8.53% (active),40.5%,38.9%,71.9%,39.7%,52%,81.6%,33.8%,36.4%,48.3%,71.7%,63.5%,62.3%
COc1cc(/C=C/C(=O)c2ccccc2O)ccc1OCCCOc1cc2c(cc1OC)C(=O)N1CCC[C@H]1C=N2,3.19% (active),-3.94% (active),-10.6% (active),9.86% (active),-18.1% (active),-27.4% (active),-9.43% (active),6.93% (active),-44.8% (active),-3.82% (active),2.53% (active),76.3%,-73.1% (active),-20.6% (active),-44.6% (active),0.95% (active),-11% (active),-1.54% (active),-7.64% (active)
CCOP(=O)(CCN1CCN(CCCCCOc2cc3c(cc2OC)C(=O)N2CCC[C@H]2C=N3)CC1)OCC,104%,114%,140%,109%,75.5%,-47.9% (active),62.7%,93.9%,99.1%,71.4%,91.5%,35.7%,119%,74.3%,46%,57%,97.3%,53.5%,91.8%
CN1CCN(CCCOc2ccc3nc(Nc4ccc(C(F)(F)F)c(Cl)c4)ccc3c2)CC1,38.1%,54.1%,-5.95% (active),-21.7% (active),-40% (active),7.32% (active),-37.8% (active),3.9% (active),-60.9% (active),-77.9% (active),20.1%,-47.2% (active),-47.1% (active),-53.3% (active),6.61% (active),11.5%,-52.8% (active),-49% (active),-19.8% (active)
CCCCCCCC/C=C\CCCCCCCCOc1ccccc1CCOP(=O)(O)OCC[N+](C)(C)C,90.2%,95.6%,106%,42.1%,9.07% (active),30.3%,39.4%,48.9%,82.4%,58.4%,86.6%,72.7%,93%,73.9%,,44.9%,69.2%,84.8%,
COc1ccc(N=C2NN=C(c3ccc(F)cc3)CS2)cc1OC,104%,78.5%,96.4%,96.3%,107%,72.8%,89%,92.4%,88%,98.7%,103%,107%,104%,91.6%,78.3%,116%,90.8%,102%,105%
Cc1cc(C(=O)O)c(N)c(C)n1,100%,118%,106%,106%,108%,93.2%,107%,108%,104%,119%,110%,104%,109%,106%,121%,104%,111%,102%,102%
COc1cc(-c2csc(NC(=O)Nc3ccc(Cl)cc3Cl)n2)cc(OC)c1OC,42.7%,43.8%,30.8%,38.7%,10.3%,44%,21.4%,25.5%,33%,36.5%,46.6%,15.8%,45%,54.7%,49.9%,33.6%,19.2%,29.4%,34.9%
COc1ncc(-c2ccc3ncnc(Nc4cccc(Cl)c4)c3c2)cc1NS(=O)(=O)C1CC1,54.2%,24.1%,-5.8% (active),43.9%,28.3%,-7.31% (active),12.2%,26.3%,62.6%,31.4%,26%,60.5%,15.9%,37.9%,1.04% (active),43%,34.2%,27%,56.6%
